In PubChem BioAssay AID1159580 (chemical genetic matrix, 2015):
In all, about 5,500 compounds went through this assay and about 2,000 (36%) were called active. Roughly 18% stayed inconclusive and do not appear here. Cut-off read from the data, not from the text of the source: active = normalized growth mostly below about 0.91 (no sharp cut-off); inconclusive = no clear call, values can overlap the other calls; inactive = mostly above about 0.92. The list shows a part of the results.

Assay: chemical genetic growth profiling, strain panel (AID 1159580);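 note: tested at 20 µM; growth read once vehicle control cultures reached saturation at 30 °C; 1 = growth at the plate median or of vehicle wells; lower values mean less growth of the strain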
Conditions: growth OD

Measured: normalized growth

CSc1nc(N)nc(C(C)(C)C)n1
inactive: S. cerevisiae deletion strains, locus YAL013W, strain DEP1, stronger effect = lower value 1.01 | S. cerevisiae deletion strains, locus YBR229C, strain ROT2, stronger effect = lower value 1 | S. cerevisiae deletion strains, locus YCL061C, strain MRC1, stronger effect = lower value 0.993 | S. cerevisiae deletion strains, locus YDL101C, strain DUN1, stronger effect = lower value 0.976 | S. cerevisiae deletion strains, locus YDL134C, strain PPH21, stronger effect = lower value 1.01 | S. cerevisiae deletion strains, locus YDR150W, strain NUM1, stronger effect = lower value 0.978 | S. cerevisiae deletion strains, locus YEL061C, strain CIN8, stronger effect = lower value 1.02 | S. cerevisiae deletion strains, locus YGR078C, strain PAC10, stronger effect = lower value 1.01 | S. cerevisiae deletion strains, locus YHR030C, strain SLT2, stronger effect = lower value 0.974 | S. cerevisiae deletion strains, locus YHR087W, strain rtc3, stronger effect = lower value 1 | S. cerevisiae deletion strains, locus YJL187C, strain SWE1, stronger effect = lower value 1.02 | S. cerevisiae deletion strains, locus YJR043C, strain POL32, stronger effect = lower value 1.01 | S. cerevisiae deletion strains, locus YJR075W, strain HOC1, stronger effect = lower value 0.978 | S. cerevisiae deletion strains, locus YLR039C, strain RIC1, stronger effect = lower value 1.01 | S. cerevisiae deletion strains, locus YLR058C, strain SHM2 (second series), stronger effect = lower value 1.02 | S. cerevisiae deletion strains, locus YLR085C, strain ARP6, stronger effect = lower value 1.03 | S. cerevisiae deletion strains, locus YLR262C, strain YPT6, stronger effect = lower value 1.01 | S. cerevisiae deletion strains, locus YML094W, strain GIM5, stronger effect = lower value 0.981 | S. cerevisiae deletion strains, locus YMR219W, strain ESC1, stronger effect = lower value 1.02 | S. cerevisiae deletion strains, locus YMR263W, strain SAP30, stronger effect = lower value 0.991 | S. cerevisiae deletion strains, locus YNL128W, strain TEP1, stronger effect = lower value 1.02 | S. cerevisiae deletion strains, locus YNL153C, strain GIM3, stronger effect = lower value 0.982 | S. cerevisiae deletion strains, locus YNL298W, strain CLA4 (second series), stronger effect = lower value 1.03 | S. cerevisiae deletion strains, locus YNL322C, strain KRE1, stronger effect = lower value 1 | S. cerevisiae deletion strains, locus YNR030W, strain Alg12, stronger effect = lower value 1 | S. cerevisiae deletion strains, locus YOL006C, strain TOP1, stronger effect = lower value 0.968 | S. cerevisiae deletion strains, locus YPL055C, strain LGE1, stronger effect = lower value 0.989 | S. cerevisiae deletion strains, locus YPL241C, strain CIN2, stronger effect = lower value 1.11 | S. cerevisiae deletion strains, locus YPR135W, strain CTF4, stronger effect = lower value 0.951 | S. cerevisiae strains, strain wild type, stronger effect = lower value 1.02
